Where “and” joins values, the source holds several entries; their conditions need not be identical. Equal entries are not always repeated. Calls of active or inactive are those of the source.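 How the source made its calls, unless noted: active means compounds that lower viability of the colon cancer cells in the luminescence readout, with no numeric limit stated; inactive means the rest.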
Legend:
[1] = liver-stage malaria parasite growth inhibition, primary screen, cell-based, HepG2, luciferase luminescence, HepG2 viability (AID 624349; in the data active means parasite load remaining mostly below about 12%, no sharp cut-off; inactive means mostly above about 10%;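 further: 100% = mean of DMSO negative control wells on the same plate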); conditions: P. berghei liver stage in HepG2, luciferase luminescence, concentration not given here; parasite load remaining: stronger effect = lower value; viability: measured here: HepG2 viability without parasites
[2] = stimulators of nuclear beta-catenin in C2C12, primary screen, imaging, WNT3A-conditioned medium, mouse C2C12, NPC library (AID 1117326; in the data active means nuclear beta-catenin stimulation mostly above about 4.2%, no sharp cut-off; inactive means mostly below about 10%); conditions: stronger effect = higher value
[3] = stimulators of insulin release from INS-1E, primary screen, cell-based, 5 mM glucose, NPC library (AID 1117329;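 active means compound raises insulin release from rat beta cells at 5 mM glucose, no numeric limit stated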); conditions: rat INS-1E insulin secretion, at 10 µM, stronger effect = higher value
[4] = growth inhibition of GSK3B-pretreated HCT116 cells – cell-based, CellTiter-Glo, 0.2 to 20 µM (AID 1117336;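 active means compounds lowering colon cancer cell viability after pretreatment blocking the GSK3B kinase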); conditions: HCT116 viability after GSK3B inhibitor, at 20 µM, stronger effect = higher value
[5] = inhibition of endothelial tube formation, primary screen, imaging, VEGF stimulated, CD31 staining, tube area, NPC library (AID 1117340;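 active means compound that reduces growth-factor-driven endothelial tube area in a mixed cell culture, no cutoff stated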); conditions: VEGF-stimulated ADSC/ECFC co-culture, at 10 µM, stronger effect = higher value
[6] = glucagon-like peptide 1 release enhancers, primary assay, NCI-H716 cell line, NPC library (AID 1117341;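 active means compound raises GLP1 secretion from the human gut endocrine cells, with no numeric limit stated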); conditions: NCI-H716 cells, at 10 µM, stronger effect = higher value
[7] = HCT116 colon cancer cell growth inhibition, primary screen, CellTiter-Glo luminescence, NPC library (AID 1117342;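 active means compounds that lower survival of HCT116 colon cancer cells in the luminescence readout, no numeric limit stated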); conditions: at 20 µM (top of the series)
[8] = CellTiter-Glo luminescent readout of SW480 viability loss, NPC library primary (AID 1117343); conditions: CellTiter-Glo luminescence; at 20 µM (top of the series) unless noted
[9] = decreased DLD-1 cellular survival, CellTiter-Glo luminescent readout, NPC compound collection, primary HTS (AID 1117346;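 active means compounds that lower survival of DLD-1 colon cancer cells in the luminescence readout, no cutoff given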); conditions: DLD-1 viability, CellTiter-Glo luminescence; at 20 µM (top of the series)
[10] = differential killing of epithelial or mesenchymal cells, primary screen, imaging, PC-3E GFP, TEM4-18 mCherry, co-culture (AID 1345086;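 active means compounds killing one labelled cell type while sparing the other, by normalised counts and ratio limits, not self-fluorescent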;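 on all read-outs here: cells exposed to compound for 72 h before imaging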;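 on red/green cell ratio (normalised): normalised mesenchymal count divided by normalised epithelial count so high means epithelial killing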); conditions: imaging cell counts, at 1 µM; for red/green cell ratio (normalised): actives lie on both sides, counts scaled to control wells, 1 = unselective
[11] = target: NAD(+) hydrolase SARM1 (Homo sapiens) (UniProt Q6SZW1); experiment: SARM1 TIR NADase inhibitors, cell lysate, NAD-Glo luminescence (AID 1508614;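 active means compound whose remaining NAD level is above about 45 nM, limit read from the data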); conditions: SAM-TIR HEK293T lysate NADase, at 1 µM, stronger effect = higher value
[12] = viability rescue of complex I mutant cybrids, primary screen, cell-based, galactose medium, ATP luminescence (AID 1645843;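 active means z-score of at least 1.8 in each of two replicates, scored against plate mean and spread of sample wells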;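 further: positive z means more ATP and so rescue of galactose-driven cybrid death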); conditions: complex I mutant cybrid cells, 72 h, stronger effect = higher value
[13] = sensitizers of A549 cells to miR-34 induction, primary screen, imaging, A549 dox-inducible miR-34, nuclei and caspase counts (AID 1347080;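 active means compounds whose cell count with miR-34 switched on is under 0.7 times the count with it off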); conditions: A549 miR-34 inducible, Hoechst nuclei count, 48 h
[14] = measured here: epithelial PC-3E GFP cell survival
[15] = measured here: mesenchymal TEM4-18 mCherry cell survival
[16] = stronger effect = lower value, cell number ratio, induced over uninduced
[17] = measured here: relative caspase fold change +Dox/-Dox
[18] = measured here: total cells with miR-34 induction, stronger effect = lower value
[19] = measured here: total cells without miR-34 induction

NAD(+) hydrolase SARM1 (Homo sapiens), sequence (Q6SZW1 whole entry, looked up): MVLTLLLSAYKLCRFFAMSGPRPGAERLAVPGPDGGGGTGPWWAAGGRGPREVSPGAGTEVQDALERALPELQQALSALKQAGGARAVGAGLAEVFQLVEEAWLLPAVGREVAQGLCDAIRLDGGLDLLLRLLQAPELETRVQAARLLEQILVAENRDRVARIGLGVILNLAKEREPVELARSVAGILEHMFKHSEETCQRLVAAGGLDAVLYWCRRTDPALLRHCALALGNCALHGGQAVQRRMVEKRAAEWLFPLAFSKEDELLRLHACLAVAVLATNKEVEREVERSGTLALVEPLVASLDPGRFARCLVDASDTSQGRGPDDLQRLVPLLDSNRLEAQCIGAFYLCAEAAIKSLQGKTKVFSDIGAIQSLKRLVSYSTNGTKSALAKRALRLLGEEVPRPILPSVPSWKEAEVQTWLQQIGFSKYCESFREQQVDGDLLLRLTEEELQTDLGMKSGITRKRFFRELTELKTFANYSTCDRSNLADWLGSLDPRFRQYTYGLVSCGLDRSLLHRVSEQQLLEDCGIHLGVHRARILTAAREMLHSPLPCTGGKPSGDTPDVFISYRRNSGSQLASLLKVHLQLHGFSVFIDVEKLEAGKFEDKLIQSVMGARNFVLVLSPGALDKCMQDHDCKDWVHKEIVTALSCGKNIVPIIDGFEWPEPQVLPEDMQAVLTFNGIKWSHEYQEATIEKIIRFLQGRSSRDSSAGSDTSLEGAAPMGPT

SMILES | parasite load remaining [1] | viability [1] | nuclear beta-catenin stimulation ([2]; at 10 µM) | nuclear beta-catenin stimulation ([2]; stimulation, at 2 µM) [%] | insulin secretion stimulation [3] | viability decrease [4] | tube area decrease [5] | GLP1 secretion stimulation [6] | inhibition of viability [7] | viability decrease (inhibition) [8] | viability decrease (inhibition) [9] | red/green cell ratio (normalised) [10] | normalised cell number [10, 14] | normalised cell number [10, 15] | remaining NAD [11] | z-score [12] | fold change [13, 16] | fold change [13, 17] | cell count [13, 18] | cell count [13, 19]
Cc1cc(C(C#N)c2ccc(Cl)cc2)c(Cl)cc1NC(=O)c1cc(I)cc(I)c1O (stereo not drawn) | 10.9% (inactive) | 94.5% | 2.4% (inactive) | 1.5 | -0.6% (inactive) | 120% (active) | 111% (active) | 14.4% (inactive) | 125% (active) | 163% (active) | 101% (active) | 0.8 (inactive) | 1.27 | 1.02 | 10 nM (inactive) | 0.12 (inactive) | – | – | – | –
CCOC(=O)c1ccc(O)cc1 | 75.1% (inactive) | 94.6% | -0.6% (inactive) | 0.9 | 5.1% (inactive) | 1.8% (inactive) | -5% (inactive) | 2.1% (inactive) | 4.1% (inactive) | 29.4% (inactive) | 11.2% (inactive) | 0.82 (inactive) | 1.05 | 0.86 | 10 nM (inactive) | – | 0.873 (inactive) | 1.39 | 10900 | 12500
NCCNCCNCCN | 41.3% (inactive) | 163% | 0.6% (inactive) | 0.7 | 0.4% (inactive) | 0.25% (inactive) | -7.4% (inactive) | -0.1% (inactive) | 4.7% (inactive) | -40.9% (inactive) | 3.2% (inactive) | 0.86 (inactive) | 1.02 | 0.88 | 10 nM (inactive) | – | 0.908 (inactive) | 4.46 | 11700 | 12900
CC(=O)NCc1c(I)c(NC(C)=O)c(I)c(C(=O)O)c1I | 120% (inactive) and 34.8% (inactive) | 74.1% and 92.4% | -1.4% (inactive) | -1.3 | -0.4% (inactive) | -16.4% (inactive) | -6.1% (inactive) | 0% (inactive) | -14.3% (inactive) | 27.5% (inactive) | -14.8% (inactive) | 1.24 (inactive) | 1.02 | 1.27 | – | – | 0.851 (inactive) | 1.88 | 10700 | 12600
C[C@@]12C(=O)OC(=O)[C@]1(C)C1CCC2O1 | – | – | -1.7% (active) | 49.7 | 2.3% (inactive) | 83.1% (active) | 111% (active) | 20.1% (active) | 73% (active) | 112% (active) | 91% (active) | 0.98 (inactive) | 1.02 | 1.01 | – | – | – | – | – | –
CC(C)=CCC/C(C)=C/CO | 123% (inactive) | 71.1% | -0.1% (inactive) | 3 | 0.7% (inactive) | -10.3% (inactive) | 12.4% (inactive) | -1.8% (inactive) | 1.77% (inactive) | -1.7% (inactive) | -8.2% (inactive) | 0.92 (inactive) | 1.13 | 1.03 | – | – | – | – | – | –
